Experimental data taken from PubChem BioAssay.
Values without a mark were called inactive. No rule for the calls is given here.

Tested on: Aerobactin synthetase IucA (Klebsiella pneumoniae hvKP1)
Assay: IucA enzyme inhibition, primary screen, biochemical, Spectrum library (AID 1346200);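 also: 100% = wells without compound and 0% = wells lacking enzyme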
Settings: malachite green pyrophosphate, A620, at 8 µM, stronger effect = lower value

Row | Structure (SMILES) | activity remaining
1 | CC(C1OC(C)(C)C(O)C1O)[C@@H]1CC[C@]2(C)C3=CCC4C(C)(C)C(=O)CC[C@]4(C)C3CC[C@@]12C (stereo partly specified) | 111%
2 | C=CCSCC=C | 109%
3 | O=C(O)c1cc(=O)c2ccccc2o1 | 110%
4 | O=C(CCc1ccc(O)cc1)c1c(O)cc(O)cc1O[C@@H]1O[C@H](CO)[C@@H](O)[C@H](O)[C@H]1O | 105%
5 | CS(=O)(=O)c1ccc([C@@H](O)[C@@H](CO)NC(=O)C(Cl)Cl)cc1 | 124%
6 | C=C1CCC2C(CC2(C)C)C(=O)CCC1O (stereo unspecified) | 116%
7 | COC(=O)C1=CO[C@@H](O[C@@H]2O[C@H](CO)[C@@H](O)[C@H](O)[C@H]2O)[C@H]2C1C(=O)C[C@@H]2C (stereo partly specified) | 112%
8 | C[N+](C)(C)CCOP(=O)([O-])OP(=O)(O)OC[C@H]1OC(n2ccc(N)nc2=O)[C@H](O)[C@@H]1O (stereo partly specified) | 118%
9 | CC(CCC(=O)O)[C@H]1CCC2C3C[C@H](O)[C@@H]4C[C@H](O)CC[C@]4(C)C3CC[C@@]21C (stereo partly specified) | 104%
10 | C#C[C@]1(O)CCC2C3CCC4=CC(=O)CC[C@@H]4C3CC[C@@]21C (stereo partly specified) | 108%
11 | C[C@]12CCC(=O)C=C1CCC1C2[C@@H](O)C[C@@]2(C)C1CC[C@]2(O)C(=O)CO (stereo partly specified) | 113%
12 | Oc1ccc2c(c1)OCC1(O)Cc3cc(O)c(O)cc3C21 (stereo unspecified) | 91.6%
13 | COC1=C(O)C(=O)c2c(cc3oc(C(C)=O)c(O)c3c2O)C1=O | 108%
14 | C#C[C@]1(O)CCC2C3CCc4cc(O)ccc4C3CC[C@@]21C (stereo partly specified) | 105%
15 | N[C@@H](Cc1cc(I)c(Oc2ccc(O)c(I)c2)c(I)c1)C(=O)O | 125%
16 | CC(C)N=C(N)/N=C(\N)Nc1ccc(Cl)cc1 | 102%
17 | COc1c2ccoc2cc2oc(C)cc(=O)c12 | 108%
18 | CCC(=O)c1c(O)cc(O)cc1O | 116%
19 | C=C1c2c(Cl)ccc(O)c2C(O)=C2C(=O)[C@]3(O)C(O)=C(C(N)=O)C(=O)[C@@H](N(C)C)[C@@H]3[C@@H](O)[C@H]12 | 109%
20 | O=C(O[C@@H]1Cc2c(O)cc(O)cc2O[C@@H]1c1cc(O)c(O)c(O)c1-c1c([C@H]2Oc3cc(O)cc(O)c3C[C@H]2OC(=O)c2cc(O)c(O)c(O)c2)cc(O)c(O)c1O)c1cc(O)c(O)c(O)c1 | 111%
21 | O=C(OOC(=O)c1ccccc1)c1ccccc1 | 113%
22 | NC(=NCCCCCCN=C(N)/N=C(\N)Nc1ccc(Cl)cc1)/N=C(\N)Nc1ccc(Cl)cc1 | 95.5%
23 | COC1C=CC23c4cc5c(cc4CN(C[C@H]2O)[C@@H]3C1)OCO5 (stereo partly specified) | 110%
24 | COc1ccc2c(c1)OC/C(=C\c1ccc(OC)c(O)c1)C2=O | 120%
25 | Nc1ccc(S(N)(=O)=O)cc1 | 116%
26 | CC(=O)OC/C=C(C)/C=C/C=C(C)/C=C/C1=C(C)CCCC1(C)C | 92.2%
